Measured values published in PubChem BioAssay AID686978 (National Center for Advancing Translational Sciences (NCATS), 2013).
Among all 420,000 compounds or so, about 64,000 (15%) were called active. Inconclusive results (about 27%) are left out. Calls follow the shape of the dose curve; as a rule, active = well fitted inhibition curve with a large enough effect; inconclusive = small, poorly fitted or top-dose-only effect; inactive = flat fitted curve, though single readings scatter. Not all results are given here.

Assay: qHTS for Inhibitors of human tyrosyl-DNA phosphodiesterase 1 (TDP1): qHTS in cells in absence of CPT; also: nearly all actives have a fitted effect of over 55% in size
Details: DT40 Tdp1-/- hTDP1 cells, no CPT, ATP luminescence, 48 h; activity change, negative = growth inhibition: at 46.2 µM (top of the series)
How it was run: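 Growth of hTDP1-complemented DT40 Tdp1-knockout cells is measured by ATP luminescence after at least 48 hr compound exposure at 37 °C, with DMSO substituting for the 20 nM CPT used in the parallel screen.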
% is scaled to controls: 0 for no effect and ±100 for the full control effect; potency is read from the fitted curve at half-maximal effect.

SMILES | activity change, negative = growth inhibition | Potency
CC1CCN(C(=O)c2ccc(CSc3ccc(Cl)cc3)cc2)CC1 |  | 16.4 µM (active)
CCC(C)NC(=O)CN(C1CCCCC1)S(C)(=O)=O (stereo unspecified) | -11.3% (inactive) | 
CCNc1nc(N)nc(Oc2ccc(OCC)nn2)n1 | -5.62% (inactive) | 
O=C(NC1CCCCC1)c1ccc(Cn2c(SCc3ccccc3)nc3cccnc32)cc1 | -28.6% (inactive) | 
CC(C)[C@H](NC(=O)c1ccc(F)cc1)C(=O)OCC(=O)NC(=O)c1cccn1C | -6.12% (inactive) | 
CC1(C)Cc2nc3sc4c(SCC(=O)NC(c5ccccc5)c5ccccc5)ncnc4c3cc2CO1 |  | 8.2 µM (active)
CN(C(=O)CSc1nnnn1-c1ccccc1)C1CCCCC1 | 0.578% (inactive) | 
CSCCC(NC(=O)c1cc([N+](=O)[O-])cc([N+](=O)[O-])c1)c1nc2ccccc2[nH]1 (stereo unspecified) |  | 16.4 µM (active)
Cc1[nH]n(-c2ccc([N+](=O)[O-])cc2)c(=O)c1C=NCCN1CCN(C(=O)c2ccccc2F)CC1 |  | 14.6 µM (active)
CCCC(=O)OCC(=O)Nc1cc(Cl)ccc1[N+](=O)[O-] | -14% (inactive) | 
COC(=O)N(NC(=O)C(O)(C(C)C)C(C)C)c1ccccc1 | 3.81% (inactive) | 
Cc1nn(CC(=O)NCC2CCCO2)c(=O)c2cc3ccccc3n12 (stereo unspecified) | -3.75% (inactive) | 
CN(Cc1c(F)cccc1Cl)C(=O)COC(=O)Cn1cnc2ccccc2c1=O | 3.31% (inactive) | 
Cc1c(CN2CCCCC2)c(O)n(CCO)c(=O)c1C#N | 3.18% (inactive) | 
Cc1nccn1-c1ccc(NC(=O)[C@H]2O[C@@H](n3ccc(=O)[nH]c3=O)[C@H](O)[C@@H]2O)cc1 | -4.65% (inactive) | 
COC(=O)c1onc(-c2c(OC)cc(OC)cc2OC)c1C(=O)OC | -7.15% (inactive) | 
CNc1ccc(-c2nc(-c3ccccc3C)no2)cc1[N+](=O)[O-] | -16% (inactive) | 
COc1cccc(/C(C)=N/Nc2ncc(Cl)cc2Cl)c1 | -17.6% (inactive) | 
COC(=O)c1oc2ccc(Br)cc2c1NC(C)=O | -24.5% (inactive) | 
CS(=O)(=O)N1CCN=C1SCc1ccc(F)cc1 | -4.7% (inactive) | 
Cc1nn(Cc2ccccc2)c(C)c1NS(=O)(=O)c1ccccc1 | -22.6% (inactive) | 
CCC(C)CN1C(=O)CN(S(C)(=O)=O)CC1(C)C(=O)Nc1ccc2c(c1)OCCO2 (stereo unspecified) | -8.04% (inactive) | 
CCCOc1ccc(NC(=O)C2CCCNC2=O)cc1 (stereo unspecified) | 0.653% (inactive) | 
O=S(=O)(NCc1ccccn1)c1ccc(F)cc1 | -2.5% (inactive) | 
Cc1cc(Nc2cccc(C(F)(F)F)c2)nc2ccc(NC(=O)c3ccc(=O)[nH]c3)cc12 |  | 4.61 µM (active)
COC(=O)C(C)n1cnc2c(nnn2-c2cccc(Cl)c2)c1=O (stereo unspecified) | -2.72% (inactive) | 

SMILES | activity change, negative = growth inhibition | Potency
O=C(NCc1cccc(CNC(=O)Nc2cccc(O)c2)c1)Nc1cccc(O)c1 | -4.41% (inactive) | 
COCCCN1C(=O)c2ccc(C(=O)Nc3ccc(OC)cc3OC)cc2C1=O | 3.04% (inactive) | 
Cc1ccc(S(=O)(=O)c2c[nH]c3ccc(C)cc3c2=O)cc1 | -4.84% (inactive) | 
Cc1nc2cc(NC(=O)[C@@H]3C[C@@H](Sc4ccccn4)CN3Cc3ccccc3C)ccc2s1 | -13.5% (inactive) | 
Cc1ccc(C(=O)/C=C/c2c(C)nn(-c3ccccc3)c2Cl)cc1 |  | 20.6 µM (active)
COc1ccc(S(=O)(=O)NCCSc2nnnn2-c2ccccc2)cc1 | -4.54% (inactive) | 
O=C1OCCN1C(=O)[C@H]1[C@H](c2ccccc2)C(c2ccc(F)cc2)=NN1c1ccccc1 | -3.74% (inactive) | 
CCOC(=O)C(C)N(c1ccccc1Cl)S(C)(=O)=O (stereo unspecified) | -1.47% (inactive) | 
COc1ccc(N2C(=O)C3CCCN3C2c2cccs2)cc1 (stereo unspecified) | -5.08% (inactive) | 
Cc1nc(SCC(=O)NC2CCCC2)[nH]c(=O)c1C | -0.993% (inactive) | 
CSc1ncnc2c1ncn2CCCNCc1cccs1 | -4.56% (inactive) | 
Cc1ccc(C)c(S(=O)(=O)n2cnc3ccccc32)c1 | 5.49% (inactive) | 
CCOC(=O)N1CCN(C(=O)c2ccc(S(=O)(=O)c3ccc(C)cc3)c(NC(C)=O)c2)CC1 | 8.97% (inactive) | 
O=C(CSc1ccc(/C=N/NC(=O)c2cccc(F)c2)o1)Nc1ccccc1 | -7.37% (inactive) | 
CC(=O)c1cccc(-c2cnc3c(NC=O)cc(-c4ccc(N(C)C)cc4)cn23)c1 |  | 8.2 µM (active)
CCC(C)n1[nH]c(=O)c2c(C)cc(C)nc21 (stereo unspecified) | -4.35% (inactive) | 
CCCN1C(=O)C(Cc2nc3ccccc3c(=O)n2-c2ccccc2)c2cc(C)ccc21 (stereo unspecified) | -12.9% (inactive) | 
CC1=C(C(=O)Nc2cc(C)ccn2)C(c2cnn(C)c2)C2=C(CC(c3ccccc3)CC2=O)N1 (stereo unspecified) | -9.41% (inactive) | 
CCNC(=S)N(CCN(CC)CC)Cc1cc2cc3c(cc2[nH]c1=O)OCO3 | -4.4% (inactive) | 
c1ccc2c(CNn3cnnc3)cccc2c1 | 5.72% (inactive) | 
CCOc1ccc(C)cc1S(=O)(=O)NC1CCCCCC1 | 10.5% (inactive) | 
O=C1C[C@H]2C=CCc3cccc(c32)CN1Cc1ccccc1 |  | 20 µM (active)
COc1ccc(OC)c(-c2c(=O)n(OCc3ccccc3Br)c3ccccc3[n+]2[O-])c1 |  | 23.1 µM (active)
O=C1CCN(C(=O)Nc2ccccc2)N1 | 1.14% (inactive) | 
O=C(c1ccc(F)cc1)n1cc(C(=S)N2CCOCC2)c2ccccc21 |  | 11.6 µM (active)
